# Whole data set: some 33,000 sequences, median “E-score (-0.5 to 0.5)” near -0.016, cut for the highest 2% near 0.32. Many of the other results were omitted from the sample, so the highest values are more common in it than they were.
# Target: T1, Stp1 (UniProt B3LFK1)
# T1 sequence: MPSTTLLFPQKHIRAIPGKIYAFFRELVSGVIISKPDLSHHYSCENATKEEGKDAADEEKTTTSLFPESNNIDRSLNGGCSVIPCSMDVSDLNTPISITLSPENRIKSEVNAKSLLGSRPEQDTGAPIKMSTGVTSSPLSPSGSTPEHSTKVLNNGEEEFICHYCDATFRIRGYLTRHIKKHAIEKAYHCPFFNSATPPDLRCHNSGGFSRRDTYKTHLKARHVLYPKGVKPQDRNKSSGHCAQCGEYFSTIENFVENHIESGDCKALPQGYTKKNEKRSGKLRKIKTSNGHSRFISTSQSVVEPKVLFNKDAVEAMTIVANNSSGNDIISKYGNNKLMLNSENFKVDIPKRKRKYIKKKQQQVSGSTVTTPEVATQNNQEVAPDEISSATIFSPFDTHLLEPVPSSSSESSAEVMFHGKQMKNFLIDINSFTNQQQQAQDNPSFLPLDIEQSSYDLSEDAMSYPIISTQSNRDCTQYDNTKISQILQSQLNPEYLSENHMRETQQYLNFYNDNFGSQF
# Assay: PBM E-score (8-mer binding enrichment) (E-score (-0.5 to 0.5)); higher = stronger / more preferred TF binding
# Details: protein concentration: 200 nM; construct: GST-full length
# Procedure: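 Universal 'all 10-mer' protein binding microarrays (Agilent AMADID 015681) probed with GST-tagged S. cerevisiae TFs (full-length or DBD) made by in vitro transcription/translation (PURExpress), about 100-200 nM. Bound TF was detected with fluorescent anti-GST. Each ungapped 8-mer (which stands for itself and its reverse complement) is scored by the PBM enrichment score (E-score), a modified Wilcoxon-Mann-Whitney statistic from -0.5 to +0.5, computed with the Universal PBM Analysis Suite. Scale: above 0.35 generally sequence-specific binding.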
row,Sequence,PBM E-score
1,CGGCTCAG,0.379
2,CTGGGGGA,-0.35
3,ATACGGAA,0.268
4,CAACGCCG,0.391
5,CGCCGTAC,0.487
6,ATGATGCC,0.337
7,ACATGCCG,0.369
8,ATTGCGCG,0.32
9,CGTAATAC,0.186
10,CCCGCCGG,-0.213
11,ACGCACCG,0.0649
12,AAACGCTT,-0.0887
13,CAGTGCCA,-0.0624
14,CTTATTGC,0.0179
15,AAGGCAAT,0.253
16,ATTACGGA,0.0935
17,TATCTCCA,0.103
18,CGGATAGA,0.228
19,ATAGTGAG,-0.0378
20,GCCGCAAC,0.366
21,GAAGCATA,-0.00057
22,GGGAGGCA,0.00612
23,AGGCACTA,0.301
24,GGTGAGGA,0.0236
25,ATTCTTCG,0.00242

row,Sequence,PBM E-score
1,CGGCGATA,0.395
2,CGCGCAAA,0.198
3,AGGATATG,0.0335
4,AGACGTCT,-0.219
5,CAAAAGCC,0.121
6,GCCGTACC,0.46
7,AGCCTTGA,-0.0777
8,CAATACGG,0.32
9,AACGGCAA,0.432
10,CCGTCATA,0.0738
11,CAATCCAC,-0.128
12,CTCTGAAA,0.0291
13,AATTTGCA,-0.0371
14,AGGCAACA,0.143
15,GCACGTGA,0.135
16,ACTACTGA,-0.0374
17,GGGCGATA,-0.147
18,AAGCACCC,-0.224
19,CTGCATGC,0.12
20,AGTGCCGA,0.322
21,ATTGATTA,0.338
22,GTGGTGTA,0.0559
23,AACGCCCA,0.122
24,CGGCGCCC,0.38
25,AAAGCGCT,0.16

row,Sequence,PBM E-score
1,CGCGGCTC,0.464
2,ACGGGTGC,0.105
3,CGCGGCCA,0.269
4,CAAACTTG,-0.0331
5,CCGCGGCC,0.325
6,ATGCCCTA,0.168
7,AACAGCCG,0.255
8,AACGGGCG,0.154
9,CAAGGCCG,0.103
10,CAGTGTCA,0.0177
11,ATCATTCG,0.119
12,ACCTAGAT,-0.159
13,ACGGCCGC,0.406
14,CAGTGGGG,-0.239
15,GCAACAGC,0.0755
16,CACGCGGG,0.143
17,TGCGCGCA,0.133
18,AGGCATCG,0.348
19,ACTGGACG,-0.112
20,CATCACTC,-0.0239
21,AAGGCCGC,0.314
22,CGTGCCCA,0.235
23,TATCAATA,0.0831
24,CCGCACAA,0.285
25,GGATGAGA,-0.157

row,Sequence,PBM E-score
1,CGCTTGGC,0.0526
2,TGCGCTAA,-0.0463
3,CAGCCAGC,-0.244
4,CAGCCACA,0.161
5,GTTCAAGA,0.0574
6,AACTTGGA,0.0205
7,AGGGGGGG,-0.287
8,CGGCTCTA,0.425
9,CGTACGGA,0.302
10,ATAGCAGC,-0.187
11,AAGACGAA,0.0123
12,AACGCTCT,-0.216
13,GCCGTGAC,0.294
14,ATCACGGA,-0.0235
15,GACGGCGC,0.451
16,CCACGGCC,0.185
17,CCGAGCCC,-0.29
18,GTCGGCAC,0.172
19,CCTCCTGC,-0.205
20,ATATATTA,0.329
21,GATGCAGA,-0.0503
22,CTGCAGGC,-0.372
23,CGTATAAC,0.217
24,GACGGCCA,-0.0395
25,AGGCTCCA,-0.0273

row,Sequence,PBM E-score
1,GGCCGTAC,0.424
2,CGAGGCAG,0.12
3,GCAAGGCC,0.151
4,GAAGGCGC,0.333
5,AGCATCGA,-0.0592
6,ATTTCCGG,-0.0307
7,CGGTGCAG,-0.0834
8,TATCGAGA,-0.0215
9,AGGGCTCA,-0.101
10,AGGCGCGC,0.308
11,AAAGGCGG,0.111
12,AGGCATAC,0.0863
13,GCAGTGCA,-0.0796
14,CGCTGAAG,-0.108
15,CCAGCGCC,0.235
16,GCCCTAGA,-0.0515
17,CACCGTTC,0.0204
18,ACGGCTTC,0.417
19,CCCCGCCC,0.139
20,ACAAGGCT,0.198
21,TATAGCGA,-0.151
22,ATAGTGCC,0.311
23,CCCTGGTC,-0.41
24,CCTGCTCC,0.0227
25,CCGCGCTC,0.235

row,Sequence,PBM E-score
1,GACACGGC,0.479
2,GAACTCCA,-0.0707
3,AGGCGCTC,0.137
4,CCTCACCA,-0.0872
5,CAGACGGC,0.42
6,CGAACGGA,0.207
7,AATTCTGA,0.131
8,AGTGGGCG,0.0679
9,CAGCGCGA,-0.0618
10,CACCGTCG,-0.114
11,AGTCTCCC,-0.272
12,AATCATTC,0.146
13,GCTCGCCC,-0.205
14,CGAGCGGC,0.416
15,GCGGCCCC,0.176
16,CTTAGCCA,0.13
17,AGGGCCGC,0.168
18,CACCGACA,0.0706
19,CAGCGATG,-0.0761
20,ACCCGCGC,0.232
21,AAAGCGGG,-0.19
22,CACAGCCC,-0.172
23,ATCCTGCA,-0.159
24,CGGCCAGC,-0.206
25,CACGCTAC,-0.0658

row,Sequence,PBM E-score
1,CAAGACCA,-0.15
2,CGCGGGCA,0.175
3,GAGCGGCC,0.156
4,AGGGCAAT,0.156
5,CAAGCGCG,0.124
6,AACCGCGC,0.167
7,AGAGCCGA,0.225
8,ACGGCGCT,0.481
9,CCAGTGAA,-0.0703
10,ACCGGCAT,0.0121
11,GCGATGCC,0.319
12,CAACGGCC,0.173
13,CAGCGGCG,0.34
14,ATTGCCGA,0.177
15,GCCGTGCA,0.478
16,AGCTGCAC,-0.111
17,ACGCCGAG,0.0836
18,AGTGCCTG,-0.0958
19,AGCCTTGC,0.325
20,GCAACGGC,0.411
21,AGAGTGTC,0.0784
22,CCGCCGCA,0.402
23,ACGCCTTG,0.348
24,GGGAGCTA,-0.235
25,AAAACGGA,0.201

row,Sequence,PBM E-score
1,GCGGCGCA,0.463
2,GAACGGCA,0.468
3,CCCGGCAA,0.0207
4,AACCTATG,0.053
5,CAAGCGGA,-0.0234
6,GGCGCCAC,0.384
7,GCCCTACA,0.0881
8,ACCATCCG,-0.144
9,GGCGCCAA,0.379
10,AACACTTA,0.0357
11,GTCAAATA,0.0762
12,CGAGGCAC,0.384
13,CACAGAAA,-0.00471
14,GACGGGAC,-0.203
15,CAAGCCGC,0.299
16,AGCGTGCG,0.237
17,AGGCGTTC,0.0316
18,CGCTGGAG,-0.107
19,AATGTCCT,-0.246
20,CAGGCGTC,-0.00022
21,GACAACAA,0.0779
22,CCTCTACC,-0.24
23,CATGCGGC,0.459
24,CCCGGCGG,-0.317
25,AGCATGCG,0.016

row,Sequence,PBM E-score
1,AGCCTTAC,-0.022
2,GAAACGCC,0.289
3,GCTTCATA,0.0285
4,AAAAGCTC,-0.131
5,GAGACGTA,-0.074
6,CTGAAGGC,-0.14
7,GCTGCTGA,0.189
8,ATACCGTA,0.133
9,AGGCGTCC,-0.0371
10,ACCGTGGA,0.0243
11,AACACGGG,0.116
12,CGGCATGA,0.346
13,CACGGCCA,0.34
14,ACGTGCGG,0.357
15,CGGCGAAC,0.317
16,CCCGCCGC,0.332
17,ACGCCTTA,0.294
18,AAGTGCCC,0.079
19,CAACCACG,0.0433

# Source: the supplement of paper PMC3334620
